Active and inactive are the calls of the source.
Key:
[1] = test system: Plasmodium falciparum Sir2 (PF13_0152, Sir2A); experiment: Plasmodium falciparum Sir2A binding compounds – biochemical, small-molecule microarray, 635 nm fluorescence, primary screen (AID 1098); conditions: fluorescence 635 nm, higher = more signal;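 note: score merges spot fluorescence intensity with its signal-to-noise ratio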
[2] = probe aDKK1 binding to arrayed compounds – biochemical, biotinylated probe, 635/667 nm fluorescence, primary screen (AID 1099); conditions: small-molecule microarray, higher = more signal;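 note: score merges 667nm spot fluorescence with signal to noise across triplicate slides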
[3] = probe aCHRDL2 binding to arrayed compounds – biochemical, biotinylated probe, 635/667 nm fluorescence, primary screen (AID 1100); conditions: small-molecule microarray, higher = more signal
[4] = change in splice reporter luminescence, either direction, cell-based, HEK293, spliceosome inhibition project, primary screen (AID 1101); conditions: HEK293 splicing luciferase reporter, 24 h, higher = more signal, called active from +8 up or from −8 down;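 note: HEK293 cells carrying a splicing-competent luciferase reporter gene; test concentration not given here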
[5] = biological target: Fibroblast growth factor 10 (Homo sapiens) (UniProt O15520); experiment: compounds binding fibroblast growth factor 10 – biochemical, small-molecule microarray, 635 nm fluorescence, primary screen (AID 1102); conditions: FGF10 binding, fluorescence 635 nm, higher = more signal
[6] = test system: glycogen synthase kinase-3 (GSK3A per assay name; protocol says GSK3B); experiment: compounds binding glycogen synthase kinase-3 – biochemical, small-molecule microarray, 635 nm fluorescence, GSK3A, primary screen (AID 1103); conditions: fluorescence 635 nm, higher = more signal; note: the record names both GSK3A and GSK3B
[7] = biological target: Epidermal growth factor receptor (Homo sapiens) (UniProt P00533); experiment: compounds binding epidermal growth factor receptor – biochemical, small-molecule microarray, 635 nm fluorescence, primary screen (AID 1104); conditions: EGFR binding, higher = more signal;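 note: score merges 667 nm emission intensity with spot signal to noise over triplicate slides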
[8] = biological target: Follistatin-related protein 3 (Homo sapiens) (UniProt O95633); experiment: compounds binding follistatin-related protein 3 – biochemical, small-molecule microarray, 635 nm fluorescence, primary screen (AID 1105); conditions: FSTL3 binding, higher = more signal;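 note: score merges emission near 667 nm and signal to noise per printed spot across three slides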
[9] = biological target: Dickkopf-related protein 1 (Homo sapiens) (UniProt O94907); experiment: small molecules binding DKK1 protein – biochemical, small-molecule microarray, 635 nm fluorescence scan, primary screen (AID 1106); conditions: higher = more signal;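 note: score merges emission near 667 nm with signal to noise over three replicate slides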
[10] = test system: Inhibin beta A chain (activin A); experiment: small molecules binding activin A – biochemical, small-molecule microarray, 635 nm fluorescence scan, primary screen (AID 1107); conditions: INHBA, higher = more signal;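 note: mouse activin A protein probed at 4.33 µg/mL on printed slides; score merges bound-protein fluorescence near 667 nm with spot signal-to-noise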
[11] = test system: Human papillomavirus type 1a protein E7 (residues 44-93); experiment: small molecules binding HPV E7 44-93 – biochemical, small-molecule microarray, residues 44-93, 635 nm fluorescence, primary screen (AID 1108); conditions: fluorescence 635 nm, higher = more signal;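 note: E7 fragment applied at 1 µg/mL in TBST for 1 h at 4 C; score combines spot fluorescence with its signal to noise ratio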
[12] = hepatitis C replication reporter changes, two-sided – Huh7 cells, luciferase reporter, HCV replication inhibitor project, primary screen (AID 1109); conditions: Huh7 HCV replicon luciferase reporter, 48 h; higher = more signal;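 note: huh7 hepatoma cells harbouring a luciferase neomycin HCV replicon reporter; luciferase luminescence as measure of HCV replicon replication; test concentration not given here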
[13] = biological target: Left-right determination factor 2 (Homo sapiens) (UniProt O00292); experiment: small molecules binding LEFTY2 protein – biochemical, small-molecule microarray, 635 nm fluorescence scan, primary screen (AID 1110); conditions: higher = more signal
[14] = biological target: Calmodulin-1 (Homo sapiens) (UniProt P0DP23); experiment: small molecules binding calmodulin-1 with EGTA – biochemical, small-molecule microarray, Cy5-labelled CALM1, profiling panel (AID 1111); conditions: Cy5-CALM1 binding fluorescence, higher = more signal;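 note: labelled calmodulin applied in Tris saline Tween buffer holding calcium plus EGTA and DTT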
[15] = biological target: Calmodulin-1 (Homo sapiens) (UniProt P0DP23); experiment: small molecules binding Ca-loaded calmodulin-1 – biochemical, small-molecule microarray, Cy5-labelled CALM1, plus calcium, artefact control for SMM control-protein annotation, profiling panel (AID 1112); conditions: Cy5-CALM1 binding fluorescence, higher = more signal;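 note: score merges spot fluorescence with signal to noise from triplicate slides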
[16] = probe aWnt5a binding to arrayed compounds – biochemical, biotinylated probe, 635/667 nm fluorescence, primary screen (AID 1113); conditions: small-molecule microarray, higher = more signal;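 note: score merges 667 nm fluorescence intensity with signal-to-noise per printed feature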
[17] = probe aShh binding to arrayed compounds – biochemical, biotinylated probe, 635/667 nm fluorescence, primary screen (AID 1114); conditions: small-molecule microarray, higher = more signal;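 note: probe is biotin-labelled aShh protein from a stem cell growth factor screen; measures binding of labelled protein to compounds printed on the slide; score merges feature fluorescence at 667 nm with signal-to-noise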
[18] = probe aNog binding to arrayed compounds – biochemical, biotinylated probe, 635/667 nm fluorescence, primary screen (AID 1115); conditions: small-molecule microarray, higher = more signal;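 note: probe is biotinylated aNog protein used at 0.15 µg/mL for 1 h at 4 C; z-score combines 667 nm fluorescence of each spot with its signal to noise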
[19] = biological target: Torsin-1A-interacting protein 1 (Homo sapiens) (UniProt Q5JTV8); experiment: compound microarray binding of lysate hLAP1 – cell lysate, small-molecule microarray, COS7 lysate, 635/667 nm fluorescence, primary screen (AID 1116); conditions: 635 nm fluorescence, higher = more signal
[20] = biological target: Alpha-bungarotoxin (Bungarus multicinctus) (UniProt P60615); experiment: compounds binding labelled alpha-BTX control protein – biochemical, small-molecule microarray, Alexa647 label, 635/667 nm fluorescence, artefact control for SMM control protein annotation, profiling panel (AID 1117); conditions: alpha-BTX-A647 binding fluorescence, higher = more signal
Alpha-bungarotoxin (Bungarus multicinctus), sequence (P60615 whole entry, looked up): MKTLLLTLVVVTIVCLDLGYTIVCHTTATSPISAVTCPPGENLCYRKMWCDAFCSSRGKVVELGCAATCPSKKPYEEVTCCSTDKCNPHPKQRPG

Dickkopf-related protein 1 (Homo sapiens), sequence (O94907 whole entry, looked up): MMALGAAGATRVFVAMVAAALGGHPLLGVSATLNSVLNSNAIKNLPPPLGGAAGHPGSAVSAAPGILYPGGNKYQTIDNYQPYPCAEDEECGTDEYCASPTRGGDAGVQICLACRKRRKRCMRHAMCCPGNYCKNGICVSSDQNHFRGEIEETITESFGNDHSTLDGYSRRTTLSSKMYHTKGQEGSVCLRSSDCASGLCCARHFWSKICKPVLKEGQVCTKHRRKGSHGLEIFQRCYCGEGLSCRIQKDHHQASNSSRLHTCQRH
Left-right determination factor 2 (Homo sapiens), sequence (O00292 whole entry, looked up): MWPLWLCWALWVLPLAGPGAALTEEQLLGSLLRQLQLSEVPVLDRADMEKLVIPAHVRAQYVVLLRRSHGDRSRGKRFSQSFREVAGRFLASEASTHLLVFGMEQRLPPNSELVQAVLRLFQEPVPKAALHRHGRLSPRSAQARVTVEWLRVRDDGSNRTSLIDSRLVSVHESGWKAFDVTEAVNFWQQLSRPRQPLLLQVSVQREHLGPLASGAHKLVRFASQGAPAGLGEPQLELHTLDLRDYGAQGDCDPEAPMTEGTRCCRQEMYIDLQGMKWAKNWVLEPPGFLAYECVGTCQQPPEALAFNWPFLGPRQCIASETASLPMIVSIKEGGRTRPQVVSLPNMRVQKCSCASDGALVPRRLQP
Fibroblast growth factor 10 (Homo sapiens), sequence (O15520 whole entry, looked up): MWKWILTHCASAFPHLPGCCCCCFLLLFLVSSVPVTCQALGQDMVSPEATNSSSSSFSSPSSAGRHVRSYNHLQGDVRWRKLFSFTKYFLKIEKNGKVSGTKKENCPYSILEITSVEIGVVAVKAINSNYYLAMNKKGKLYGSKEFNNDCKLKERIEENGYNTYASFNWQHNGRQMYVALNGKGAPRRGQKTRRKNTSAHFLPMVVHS
Torsin-1A-interacting protein 1 (Homo sapiens), sequence (Q5JTV8 whole entry, looked up): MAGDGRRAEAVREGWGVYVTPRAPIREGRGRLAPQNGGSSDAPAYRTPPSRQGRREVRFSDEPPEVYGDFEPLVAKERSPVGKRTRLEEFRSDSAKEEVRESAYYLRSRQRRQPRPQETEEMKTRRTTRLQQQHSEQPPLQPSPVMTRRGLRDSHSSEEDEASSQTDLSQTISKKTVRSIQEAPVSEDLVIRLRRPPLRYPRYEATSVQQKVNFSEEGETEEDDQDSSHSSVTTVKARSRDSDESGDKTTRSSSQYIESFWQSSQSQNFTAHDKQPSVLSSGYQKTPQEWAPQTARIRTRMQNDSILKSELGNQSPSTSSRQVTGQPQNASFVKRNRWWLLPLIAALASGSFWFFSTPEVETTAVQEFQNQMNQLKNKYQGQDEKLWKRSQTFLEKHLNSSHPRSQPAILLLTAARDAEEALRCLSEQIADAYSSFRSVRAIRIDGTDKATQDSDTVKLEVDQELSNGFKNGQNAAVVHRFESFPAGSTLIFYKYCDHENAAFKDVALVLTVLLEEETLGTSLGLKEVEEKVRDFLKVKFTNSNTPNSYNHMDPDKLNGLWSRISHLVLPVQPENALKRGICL
Follistatin-related protein 3 (Homo sapiens), sequence (O95633 whole entry, looked up): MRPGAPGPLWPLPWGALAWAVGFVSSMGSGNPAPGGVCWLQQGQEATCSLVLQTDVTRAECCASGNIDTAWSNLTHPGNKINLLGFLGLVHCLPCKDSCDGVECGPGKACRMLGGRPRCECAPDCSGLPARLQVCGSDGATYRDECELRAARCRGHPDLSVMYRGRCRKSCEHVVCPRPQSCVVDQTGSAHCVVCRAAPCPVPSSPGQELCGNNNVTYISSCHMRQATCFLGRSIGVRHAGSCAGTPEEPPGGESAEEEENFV
Epidermal growth factor receptor (Homo sapiens), sequence (P00533 whole entry, looked up): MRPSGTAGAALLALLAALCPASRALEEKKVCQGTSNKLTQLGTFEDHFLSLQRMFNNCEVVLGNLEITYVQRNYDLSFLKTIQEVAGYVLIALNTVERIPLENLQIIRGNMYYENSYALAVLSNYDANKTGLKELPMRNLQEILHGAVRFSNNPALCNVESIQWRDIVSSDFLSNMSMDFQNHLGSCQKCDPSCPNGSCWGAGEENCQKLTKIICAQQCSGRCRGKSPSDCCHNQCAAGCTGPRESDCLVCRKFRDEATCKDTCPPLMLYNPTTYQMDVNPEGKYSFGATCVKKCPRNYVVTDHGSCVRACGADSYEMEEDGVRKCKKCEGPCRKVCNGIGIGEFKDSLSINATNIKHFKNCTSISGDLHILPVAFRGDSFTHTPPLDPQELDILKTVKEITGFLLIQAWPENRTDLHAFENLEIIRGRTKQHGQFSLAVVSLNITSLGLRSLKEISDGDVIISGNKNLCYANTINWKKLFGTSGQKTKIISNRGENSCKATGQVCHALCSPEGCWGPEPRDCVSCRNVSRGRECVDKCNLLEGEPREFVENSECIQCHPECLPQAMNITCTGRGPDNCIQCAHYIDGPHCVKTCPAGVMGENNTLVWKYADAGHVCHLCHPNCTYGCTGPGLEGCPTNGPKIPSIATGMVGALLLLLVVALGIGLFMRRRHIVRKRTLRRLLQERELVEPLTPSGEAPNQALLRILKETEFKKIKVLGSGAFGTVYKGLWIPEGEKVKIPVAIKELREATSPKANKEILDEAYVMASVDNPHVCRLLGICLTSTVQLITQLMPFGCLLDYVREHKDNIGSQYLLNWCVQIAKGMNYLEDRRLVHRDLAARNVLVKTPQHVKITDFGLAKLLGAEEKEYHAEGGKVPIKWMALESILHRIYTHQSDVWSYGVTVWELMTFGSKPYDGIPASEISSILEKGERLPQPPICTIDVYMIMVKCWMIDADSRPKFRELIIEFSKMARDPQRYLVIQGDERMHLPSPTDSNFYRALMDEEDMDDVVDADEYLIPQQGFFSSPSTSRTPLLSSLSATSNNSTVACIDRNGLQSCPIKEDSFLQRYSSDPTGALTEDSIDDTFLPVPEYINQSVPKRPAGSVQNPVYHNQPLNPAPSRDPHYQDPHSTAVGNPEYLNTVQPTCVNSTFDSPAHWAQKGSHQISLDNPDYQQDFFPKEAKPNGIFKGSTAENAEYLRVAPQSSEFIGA

Compound	composite z-score [1]	composite z-score [2]	composite z-score [3]	z-score [4]	composite z-score [5]	composite z-score [6]	composite z-score [7]	composite z-score [8]	composite z-score [9]	composite z-score [10]	composite z-score [11]	z-score [12]	composite z-score [13]	composite z-score [14]	composite z-score [15]	composite z-score [16]	composite z-score [17]	composite z-score [18]	composite z-score [19]	composite z-score [20]
CCCNC(=O)[C@@]1(C)c2ccccc2C(=O)N(Cc2ccc(OC(F)(F)F)cc2)[C@H]1c1ccc(CO)cc1	1.57	0.0743	0.666	-0.129 (inactive)	0.0672	0.0816	-1.02	-0.401	-0.977	0.427	-0.481	-0.16	-0.808	0.149	-0.124	-0.0685	-0.222	0.597	1.28	0.0855
Oc1ccc2cc[n+](Cc3cccc(OC(F)(F)F)c3)cc2c1	1.36	-0.319	-0.576	0.609 (inactive)	0.837	-0.477	1.2	1.24	0.732	0.826	-0.112	-0.114	0.939	-0.582	-0.77	-0.152	0.0515	-0.85	-0.0554	0.266
COc1ccc(CCNC(=O)[C@@]2(C)c3ccccc3C(=O)N(Cc3ccccc3)[C@H]2c2ccc(CO)cc2)cc1	1.49	0.28	0.376	-0.278 (inactive)	1.26	0.707	0.433	1.43	0.548	0.684	1.16	-2.06	0.449	0.617	-0.703	0.0618	0.0141	0.304	1.56	1.78
CC1(C)C(=O)C(c2ccccc2)=C2CN3C(=O)N(CCc4ccccc4)C(=O)C3(Cc3ccccc3)C=C21 (stereo not given)	0.155	1.06	1.12	0.917 (inactive)	0.363	0.182	-0.0726	0.949	-1.03	1.09	1.03	-1.58	-0.0283	1.03	0.9	0.0633	0.375	0.578	-0.0882	1.68
C=CCC(OC(C)=O)[C@@H]1[C@@H](N(Cc2ccc(-c3ccccc3)cc2)C(=O)c2ccc(C)cc2)c2cc(OCCCO)ccc2N1C(=O)Cc1ccc(OC)cc1 (stereo not given in full)	1.36	-0.0745	-0.216	-1.03 (inactive)	0.191	-0.159	0.0485	0.0762	0.22	1.23	0.422	-0.75	0.0181	-0.0181	-0.164	0.0115	-0.273	-0.0579	0.0982	1.73
NC(=O)NCC#Cc1ccc2c(c1)[C@]1(C(=O)N2)[C@H](C(=O)NC[C@H](O)c2ccccc2)[C@H]2C(=O)O[C@H](c3ccccc3)[C@H](c3ccccc3)N2[C@@H]1c1ccccc1OCCO	1.3	-0.0611	0.729	-0.416 (inactive)	0.588	-0.425	0.143	-0.0845	-1.04	0.286	1.41	-1.49	-0.914	0.103	-0.134	-0.139	-0.301	0.665	0.433	3.26
COc1ccccc1CN1C(=O)c2ccccc2[C@](Cc2ccccc2I)(C(=O)NCc2ccccc2)[C@@H]1c1ccc(CO)cc1	0.17	0.131	0.875	0.164 (inactive)	0.184	-0.0893	-0.593	-0.457	-0.341	0.9	0.0977	-0.641	-0.703	0.0656	0.556	0.037	-0.264	-0.268	-0.0999	1.05
COCCOC(=O)N1C(=O)[C@@]2(c3cc(C#CCCO)ccc31)[C@H](c1ccc(O)cc1)N1[C@H](c3ccccc3)[C@H](c3ccccc3)OC(=O)[C@H]1[C@@H]2C(=O)N1CCCCCCC1	1.4	1.51	0.885	0.242 (inactive)	1.13	1.26	0.483	1.39	0.771	1.59	0.727	-0.407	0.811	1.51	0.425	0.17	0.374	-0.295	2.53	1.92
CC(C)[C@H]1COC(=O)N1C(=O)[C@H]1[C@@H](c2ccccc2)N(c2ccccc2)O[C@@H]1C	0.22	-0.139	-0.273	0.145 (inactive)	0.521	0.474	0.218	1.04	0.517	0.264	0.359	-0.383	0.729	0.35	-0.434	-0.1	-0.206	0.0373	0.15	0.107
COCC1C2CC[C@H]3C(OCc4ccc(F)cc4C(F)(F)F)OC[C@]4(C)[C@H]3C2=C(CN4C(=O)OC(C)(C)C)[C@H](C)C1COC (stereo not given in full)	1.45	1.04	1.23	-0.625 (inactive)	0.189	0.366	0.0761	0.45	0.202	0.939	1.37	-0.386	-0.13	2.61	1.37	0.0017	0.177	2.19	1.56	0.9

Source: PubChem BioAssay
